SMILES strings stand for the structures. About 1,500 (68%) of roughly 2,200 compounds were called active. No stated cut-off is given here; in the data, active means inhibition above about 23%; inactive means the rest. So high a share suggests a set chosen from earlier hits. The list is a sample of the results.

For the test, the target named is Perilipin-5 (Homo sapiens) + 1-acylglycerol-3-phosphate O-acyltransferase ABHD5 (Homo sapiens) (UniProt Q00G26+Q8WTS1). Briefly: blockers of ABHD5 binding to perilipin-5 – biochemical, luminescence, confirmation (AID 651612).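 Further: 0% = DMSO vehicle wells.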 As to conditions: biochemical ABHD5-PLIN5 interaction, at 4 µM, hits give high values.
Perilipin-5 (Homo sapiens) + 1-acylglycerol-3-phosphate O-acyltransferase ABHD5 (Homo sapiens), sequence (Q00G26 whole entry, looked up): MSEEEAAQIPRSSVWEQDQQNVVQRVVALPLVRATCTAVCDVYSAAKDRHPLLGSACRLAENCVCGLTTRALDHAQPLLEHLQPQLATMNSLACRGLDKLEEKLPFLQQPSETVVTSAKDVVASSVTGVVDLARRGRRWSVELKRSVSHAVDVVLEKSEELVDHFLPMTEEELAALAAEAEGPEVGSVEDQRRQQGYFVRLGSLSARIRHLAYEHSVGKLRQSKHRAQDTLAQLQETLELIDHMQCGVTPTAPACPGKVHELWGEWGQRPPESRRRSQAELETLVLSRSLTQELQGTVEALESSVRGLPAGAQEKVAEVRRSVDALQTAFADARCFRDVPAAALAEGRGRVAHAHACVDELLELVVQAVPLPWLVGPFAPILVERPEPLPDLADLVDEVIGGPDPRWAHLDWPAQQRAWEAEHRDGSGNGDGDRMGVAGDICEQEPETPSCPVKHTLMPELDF
Perilipin-5 (Homo sapiens) + 1-acylglycerol-3-phosphate O-acyltransferase ABHD5 (Homo sapiens), sequence (Q8WTS1 whole entry, looked up): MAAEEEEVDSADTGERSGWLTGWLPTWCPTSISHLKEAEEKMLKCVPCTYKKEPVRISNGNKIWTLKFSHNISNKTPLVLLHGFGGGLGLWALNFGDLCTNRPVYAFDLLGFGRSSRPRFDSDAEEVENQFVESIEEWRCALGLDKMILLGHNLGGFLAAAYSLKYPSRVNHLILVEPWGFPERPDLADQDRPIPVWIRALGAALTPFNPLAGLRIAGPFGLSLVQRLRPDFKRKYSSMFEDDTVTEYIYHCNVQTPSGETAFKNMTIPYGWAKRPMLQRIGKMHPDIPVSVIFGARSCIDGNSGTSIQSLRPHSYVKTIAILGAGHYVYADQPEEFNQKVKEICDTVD
On to `CN1CCC[C@@H]1CCO[C@](C)(c1ccccc1)c1ccc(Cl)cc1`, for which the inhibition (usually the drop in the measured response relative to a control, in per cent) was 27.9% (active).

For `CC(C)(C)C1C/C(=C/c2ccco2)C(=O)/C(=C/c2ccco2)C1` (stereo not given), the inhibition was 77.8% (active).

Regarding `Cc1ccc(-n2nc(-c3ccco3)cc2C(=O)NCc2cccnc2)cc1`, the inhibition is 38.1% (active).

Turning to `CCS(=O)(=O)Nc1ccc(C2=NN(S(=O)(=O)c3ccc(F)cc3)C(c3ccco3)C2)cc1` (stereo not given), the inhibition was 10.4% (inactive).

In the case of `C[C@@H]1C[C@@H]2O[C@H]2/C=C\C=C\C(=O)Cc2c(Cl)c(O)cc(O)c2C(=O)O1`, the inhibition was 53.1% (active).

Regarding `O=C(Cn1nc(CNc2ccc(Cl)cc2)[n+]2c1CCCCC2)c1ccc(Cl)cc1`, the inhibition was 19.8% (inactive).

As for `COc1ccc2c(c1)c(=Cc1ccc(N(C)C)cc1)c1cc(-c3ccccc3)[n+](C)n12`, the inhibition was 28.5% (active).

As for `O=C(CCN1CCc2ccccc2C(O)(c2ccccc2)C1)c1ccc2c(c1)OCCO2` (stereo not given), the inhibition was 51.6% (active).

As to `Cc1ccc(SC(CC(=O)c2ccc(C(C)(C)C)cc2)C(=O)O)cc1` (stereo not given), the inhibition was 36.4% (active).

In the case of `Nc1cccc(OCCCCCOc2cccc(N)c2)c1`, the inhibition was 3.48% (inactive).

As to `Cc1nc(-c2ccccc2)sc1C(=O)/C=C/c1ccccc1`, the inhibition is 81.5% (active).

For `CCN1/C(=C\c2ccc3ccccc3[n+]2CC)Sc2cc(C)ccc21`, the inhibition was 16.8% (inactive).

Take `O=C(Nc1ccccc1Cl)/C(Cl)=C(\Cl)S(=O)c1ccccc1` (stereo not given): the inhibition was 101% (active).

For `CCOC(=O)C(=Cc1ccccc1OC)C(=O)OCC`, the inhibition is 60.3% (active).

On to `CCN(CC)CCN(C(=O)c1ccc2c(c1)CCCC2)c1nc2c(OC)cccc2s1`, for which the inhibition was 7.79% (inactive).

Regarding `O=[N+]([O-])c1c(NCCO)cc(Sc2nc3ccccc3s2)c2nonc12`, the inhibition is 51.7% (active).

For `O=C(NCCOCc1ccc(Cl)cc1)c1ncn[nH]1`, the inhibition was 6.41% (inactive).

On to `O=C(CCl)Nc1ccc(Sc2ccc(NC(=O)CCl)cc2)cc1`, for which the inhibition is 40.2% (active).

On to `O=C(Nc1nc(-c2ccco2)c(-c2ccco2)s1)c1ccco1`, for which the inhibition is 60.6% (active).

Turning to `CC(=O)c1ccc(NC(=O)CCc2nnc3ccc(NCc4ccco4)nn23)cc1`, the inhibition was 9.27% (inactive).

For the compound `COC(=O)c1nc(NC(=O)c2ccc(C(C)(C)C)cc2)n[nH]1`, the inhibition was 10.3% (inactive).

On to `COC(=O)C1(C)NC(c2ccccc2OC)C2C(=O)N(c3ccccc3)C(=O)C21` (stereo not given), for which the inhibition is -5.37% (inactive).

Take `Cc1ccc(Cc2c(-c3ccco3)nc3ccc(Cl)cn23)cc1`: the inhibition was 32.4% (active).

As for `COc1ccc(CCNC(=O)c2nnc(CS(=O)(=O)c3ccccc3)o2)cc1OC`, the inhibition is 6.71% (inactive).

As for `COc1ccc(-n2cc(CNC3CCOCC3)c(-c3cccc(F)c3)n2)cc1`, the inhibition was 2.9% (inactive).

Source of the values: PubChem BioAssay AID651612 (The Scripps Research Institute Molecular Screening Center, 2012).
